Test results published in PubChem BioAssay (NCI).
The panel holds about 83,000 compounds, 20% with a hit somewhere; the sample as a whole holds those more often.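 48-hour exposure, single concentration, 96-well plates; percent growth endpoint where 0 means no net growth. Active: below 10.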 Activity calls are given as the source filed them.

tested on: EKVX NSCLC; test: NCI-60 one-dose screen, 48 h (100 = growth as untreated, 0 = no growth, -100 = all killed); conditions: 10 µM unless noted
Description: Growth inhibition of the EKVX human Non-Small Cell Lung tumor cell line is measured as a screen for anti-cancer activity. Cells are grown in 96 well plates and exposed to the test compound for 48 hours. Compounds are tested at a single concentration, which is 10^-5 M for most compounds. The reported endpoint is percent growth (GI% or GIPRCNT), where numbers from 0 - 100% represent growth inhibition, and numbers from -100% - 0 represent cell death. For example, a value of 40 represents 60% growth inhibition. A value of 0 means no net growth occurred over the course of the experiment. A value of -40 indicates 40% of cells at the beginning of the experiment died by the end of the experiment. A value of -100 means all cells are dead at the end of the experiment.
NCI-60 Human Tumor Cell Lines Screen was performed using the standard one-dose NCI protocol, which is described in more detail at https://dtp.cancer.gov/discovery_development/nci-60/default.htm.
Compounds with GIPRCNT values below 10 were considered active. Activity score was based on GIPRCNT using the following formula: […]
Score is 0 for GIPRCNT values of 100 or above, 50 for GIPRCNT values of 0, and 100 for GIPRCNT values of -100.

Row | Compound | growth
1 | Cc1ccc([C@H]2c3[nH]c4ccccc4c3C[C@H]3C(=O)N(CCCCCCC(=O)NO)CC(=O)N23)s1 | 69.4% (inactive)
2 | Cn1ncc2c(C(=O)c3ccc(F)cc3)nc(C(C)(C)C)nc21 | 98.9% (inactive)
3 | N#Cc1c(-c2cccs2)cc(-c2cnccn2)nc1SCC(=O)N/N=C/c1ccccc1 | 56.2% (inactive)
4 | COc1ccc(/C=N/N=C(/c2ccccc2)c2ccc3nc(-c4ccc(Cl)cc4)[nH]c3c2)cc1 | 91.9% (inactive)
5 | Clc1cccc(/C=N/Nc2nc(N/N=C/c3cccc(Cl)c3)nc(N3CCCCC3)n2)c1 | 78.4% (inactive)
6 | CN1CCN(c2ccc(Nc3nc(NCCCNS(=O)(=O)c4ccc(Cl)cc4)c4sccc4n3)cc2)CC1 | 50.8% (inactive)
7 | Cc1ccc(OCc2occc2C(=O)N2CCOCC2)cc1 | 96.5% (inactive)
8 | COc1ccc2c(c1)c(-c1nn3cc(-c4ccncc4)nc3s1)cn2C | 77.6% (inactive)
9 | CN1CCC[C@]2(C)[C@H]3CC[C@@H]4[C@@H]5[C@H]6OC[C@@]5(CCC6(C)C)CC[C@@]4(C)[C@]3(C)CC[C@H]2C1(C)C | 99.6% (inactive)
10 | Cc1[nH]c(C(=O)Nc2ccccc2OCc2cccc(C(=O)NC3CCNC3)c2)c(Cl)c1Cl (stereo not given) | 79.6% (inactive)
11 | O=C(CCCCCCNC(=O)c1csc(Br)n1)NO | 53.3% (inactive)
12 | Fc1cccc(Cl)c1/C=N/Nc1nc(N/N=C/c2c(F)cccc2Cl)nc(N2CCCCC2)n1 | 13.8% (inactive)
13 | CC1(C)CC[C@]23CC[C@]4(C)[C@H](CC[C@@H]5[C@@]6(C)CC[C@H](NCO)C(C)(C)[C@@H]6CC[C@]54C)[C@H]2[C@H]1OC3 | 93.9% (inactive)
14 | O=C(Nc1cccc(C(F)(F)F)c1)N1CCN(c2cc(-c3cn(-c4ccccc4)nc3-c3cccc(O)c3)ccn2)CC1 | 42% (inactive)
15 | C/C(=N\NC(=O)Nc1ccccc1)c1nnn(-c2ccc([N+](=O)[O-])cc2)c1C | 103% (inactive)
16 | COc1ccc(/C=N/NC(=O)CSc2nc(-c3cnccn3)cc(-c3cccs3)c2C#N)cc1OC | 85.9% (inactive)
17 | CNc1sc(S(=O)(=O)NC)nc1S(=O)(=O)c1ccc(C)cc1 | 95.2% (inactive)
18 | CC1=C(C)C(=O)C(Nc2ccc(C)c(C)c2)=C(Br)C1=O | 34.2% (inactive)
19 | CCCCCc1ccc(S(=O)(=O)Nc2cc(-c3csc(N)n3)ccc2OC)cc1 | 86.4% (inactive)
20 | CN1CCN(c2ccc(Nc3nc(NCCCNS(=O)(=O)c4cccc5ccccc45)c4sccc4n3)cc2)CC1 | 36.1% (inactive)

Row | Compound | growth
21 | CC(=O)c1c([Si](C)(C)C)c2cc(C#N)ccn2c1C(=O)c1ccc(Br)cc1 | 86.9% (inactive)
22 | O=C(CCCCCC/C=C\c1csc(Br)n1)NO | 94% (inactive)
23 | CN1CCN(c2ccc(Nc3nc(NCCNC(=O)c4ccccc4)c4sccc4n3)cc2)CC1 | 97.3% (inactive)
24 | C/C(CC1(O)C(=O)Nc2ccccc21)=N\O (stereo not given) | 87.9% (inactive)
25 | C=C(C)[C@@H]1CC[C@]2(C(=O)NC3CCCCC3)CC[C@]3(C)[C@H](CC[C@@H]4[C@@]5(C)CC[C@H](N)C(C)(C)[C@@H]5CC[C@]43C)[C@@H]12 | 90.7% (inactive)
26 | O=c1nc(Nc2ccc([N+](=O)[O-])cc2O)sc2ccccc12 | 38% (inactive)
27 | CCc1cc(O)ccc1Nc1cc(-c2ccc(-n3cccn3)cc2)[nH]n1 | 63% (inactive)
28 | O=c1[nH][nH]c(-c2ccc(F)cc2)c1-c1nc2ccccc2s1 | 90.1% (inactive)
29 | Nc1ccc(Nc2ncnc3sc4c(c23)CCN(Cc2ccccc2)C4)cc1 | 102% (inactive)
30 | C#CCN(C)CCCOc1ccc(NCc2ccc(/C=C/C(=O)NO)cc2)cc1Cl | 16.3% (inactive)
31 | C#CCOc1ccccc1C(OC(=O)c1ccccc1)C(=O)NC(C)(C)C(C)(C)C (stereo not given) | 75.3% (inactive)
32 | N#C/C(=C\c1ccc(-c2ccc(Cl)c(Cl)c2)o1)C(=O)Nc1ncc(Cc2ccc(Cl)cc2)s1 | 32.2% (inactive)
33 | COc1cccc2c1C=CC1(O2)Oc2cccc(OC)c2C=C1C (stereo not given) | 47.7% (inactive)
34 | CC(O)c1cccc(/C(N)=N/C(N)=N/c2nc3ccccc3s2)c1 (stereo not given) | 91.9% (inactive)
35 | O=S1SC(c2ccccc2)=NN1c1cc(F)cc(F)c1 (stereo not given) | 38% (inactive)
36 | C/C(=N\NC(=O)/C=C/CC(=O)O)c1nnn(-c2ccc([N+](=O)[O-])cc2)c1C | 101% (inactive)
37 | O=C(COc1ccc(/C=C2\C(=O)Nc3ccc(Cl)cc32)cc1)Nc1ccc(Cl)cc1 | 74.9% (inactive)
38 | Cn1c(SCC(=O)c2ccc(F)cc2)nc2ccccc2c1=O | 79.6% (inactive)
39 | CN(C)c1ccc(-c2cc(-c3c[nH]c4ccccc34)nc(N)c2C#N)cc1 | 61.8% (inactive)
40 | COc1cc(-c2nc(-c3ccccc3)[nH]c2-c2ccnc(NCCCNS(=O)(=O)c3cccc(F)c3)n2)ccc1F | 80.8% (inactive)
